Laboratory results: ChEMBL document CHEMBL1961873, “Compounds: GSK PKIS; Assays: Nanosyn kinase panel” (2012)

How the values were obtained:
[1] = target: Protein kinase C gamma type (Homo sapiens) (UniProt P05129); conditions: at 1 µM;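 note: each value is an averaged percent inhibition of the enzyme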
[2] = target: T1, Protein kinase C iota type (Homo sapiens) (UniProt P41743); conditions: at 0.1 µM
T1 sequence (whole entry): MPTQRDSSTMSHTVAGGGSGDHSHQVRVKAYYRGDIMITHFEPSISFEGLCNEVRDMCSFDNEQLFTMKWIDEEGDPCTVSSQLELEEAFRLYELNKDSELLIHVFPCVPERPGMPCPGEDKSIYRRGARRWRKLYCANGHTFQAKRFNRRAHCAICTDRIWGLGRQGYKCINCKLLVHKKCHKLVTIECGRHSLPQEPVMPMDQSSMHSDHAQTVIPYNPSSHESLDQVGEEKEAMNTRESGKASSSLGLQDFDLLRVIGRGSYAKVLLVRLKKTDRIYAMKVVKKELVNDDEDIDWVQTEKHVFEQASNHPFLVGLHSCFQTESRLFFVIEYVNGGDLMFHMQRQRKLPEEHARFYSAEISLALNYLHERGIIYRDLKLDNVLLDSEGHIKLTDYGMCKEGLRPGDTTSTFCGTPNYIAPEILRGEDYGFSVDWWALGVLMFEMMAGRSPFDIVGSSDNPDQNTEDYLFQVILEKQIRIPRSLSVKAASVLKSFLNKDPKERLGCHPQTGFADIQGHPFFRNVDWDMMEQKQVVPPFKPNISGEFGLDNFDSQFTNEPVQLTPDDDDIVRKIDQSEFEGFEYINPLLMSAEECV

[3] = target: T1, Protein kinase C iota type (Homo sapiens); conditions: at 1 µM
[4] = target: Protein kinase C theta type (Homo sapiens) (UniProt Q04759); conditions: at 0.1 µM
Sequence of Protein kinase C theta type (Homo sapiens) (Q04759 whole entry, looked up): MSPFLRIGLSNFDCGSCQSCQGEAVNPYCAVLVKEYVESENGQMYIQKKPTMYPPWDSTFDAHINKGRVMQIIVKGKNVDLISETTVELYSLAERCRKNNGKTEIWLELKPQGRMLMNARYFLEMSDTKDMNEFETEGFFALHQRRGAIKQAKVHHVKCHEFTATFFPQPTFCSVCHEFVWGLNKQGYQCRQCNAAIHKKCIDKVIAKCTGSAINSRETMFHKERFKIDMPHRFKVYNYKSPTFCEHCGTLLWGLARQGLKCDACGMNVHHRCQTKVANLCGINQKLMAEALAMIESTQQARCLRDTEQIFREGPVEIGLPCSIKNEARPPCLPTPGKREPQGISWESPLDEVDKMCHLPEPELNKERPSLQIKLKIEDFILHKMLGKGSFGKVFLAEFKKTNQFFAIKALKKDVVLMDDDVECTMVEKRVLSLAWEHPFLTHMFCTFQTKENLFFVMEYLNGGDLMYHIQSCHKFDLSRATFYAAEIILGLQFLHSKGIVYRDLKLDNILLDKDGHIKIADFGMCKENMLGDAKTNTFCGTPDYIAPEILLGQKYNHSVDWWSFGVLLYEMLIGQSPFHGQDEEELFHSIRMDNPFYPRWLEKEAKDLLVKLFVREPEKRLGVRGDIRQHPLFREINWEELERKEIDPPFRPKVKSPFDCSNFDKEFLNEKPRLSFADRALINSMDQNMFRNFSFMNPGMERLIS

[5] = target: Protein kinase C theta type (Homo sapiens) (UniProt Q04759); conditions: at 1 µM
[6] = target: Protein kinase C beta type (Homo sapiens) (UniProt P05771); conditions: at 0.1 µM
Sequence of Protein kinase C beta type (Homo sapiens) (P05771 2-671 limits assumed): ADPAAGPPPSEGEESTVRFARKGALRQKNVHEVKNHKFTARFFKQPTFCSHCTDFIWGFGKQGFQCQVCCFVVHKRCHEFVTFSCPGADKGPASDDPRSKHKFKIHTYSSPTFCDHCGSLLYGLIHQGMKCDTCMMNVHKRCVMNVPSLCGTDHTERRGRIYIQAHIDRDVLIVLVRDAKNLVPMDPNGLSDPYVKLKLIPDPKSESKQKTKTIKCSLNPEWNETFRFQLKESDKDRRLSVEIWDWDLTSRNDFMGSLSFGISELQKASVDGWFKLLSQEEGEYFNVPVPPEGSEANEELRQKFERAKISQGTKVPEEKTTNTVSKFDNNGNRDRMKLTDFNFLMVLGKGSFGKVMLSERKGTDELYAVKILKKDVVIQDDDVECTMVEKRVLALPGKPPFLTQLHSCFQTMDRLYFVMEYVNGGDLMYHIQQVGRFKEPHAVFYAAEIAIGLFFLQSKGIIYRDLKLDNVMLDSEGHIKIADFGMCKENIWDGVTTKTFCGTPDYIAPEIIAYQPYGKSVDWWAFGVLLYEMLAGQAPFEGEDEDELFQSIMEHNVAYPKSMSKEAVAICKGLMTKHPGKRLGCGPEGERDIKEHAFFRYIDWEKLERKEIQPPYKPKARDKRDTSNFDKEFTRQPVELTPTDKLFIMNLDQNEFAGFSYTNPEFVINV

[7] = target: Protein kinase C beta type (Homo sapiens) (UniProt P05771); conditions: at 1 µM
[8] = target: T2, Serine/threonine-protein kinase D1 (Homo sapiens) (UniProt Q15139); conditions: at 0.1 µM
T2 sequence (whole entry): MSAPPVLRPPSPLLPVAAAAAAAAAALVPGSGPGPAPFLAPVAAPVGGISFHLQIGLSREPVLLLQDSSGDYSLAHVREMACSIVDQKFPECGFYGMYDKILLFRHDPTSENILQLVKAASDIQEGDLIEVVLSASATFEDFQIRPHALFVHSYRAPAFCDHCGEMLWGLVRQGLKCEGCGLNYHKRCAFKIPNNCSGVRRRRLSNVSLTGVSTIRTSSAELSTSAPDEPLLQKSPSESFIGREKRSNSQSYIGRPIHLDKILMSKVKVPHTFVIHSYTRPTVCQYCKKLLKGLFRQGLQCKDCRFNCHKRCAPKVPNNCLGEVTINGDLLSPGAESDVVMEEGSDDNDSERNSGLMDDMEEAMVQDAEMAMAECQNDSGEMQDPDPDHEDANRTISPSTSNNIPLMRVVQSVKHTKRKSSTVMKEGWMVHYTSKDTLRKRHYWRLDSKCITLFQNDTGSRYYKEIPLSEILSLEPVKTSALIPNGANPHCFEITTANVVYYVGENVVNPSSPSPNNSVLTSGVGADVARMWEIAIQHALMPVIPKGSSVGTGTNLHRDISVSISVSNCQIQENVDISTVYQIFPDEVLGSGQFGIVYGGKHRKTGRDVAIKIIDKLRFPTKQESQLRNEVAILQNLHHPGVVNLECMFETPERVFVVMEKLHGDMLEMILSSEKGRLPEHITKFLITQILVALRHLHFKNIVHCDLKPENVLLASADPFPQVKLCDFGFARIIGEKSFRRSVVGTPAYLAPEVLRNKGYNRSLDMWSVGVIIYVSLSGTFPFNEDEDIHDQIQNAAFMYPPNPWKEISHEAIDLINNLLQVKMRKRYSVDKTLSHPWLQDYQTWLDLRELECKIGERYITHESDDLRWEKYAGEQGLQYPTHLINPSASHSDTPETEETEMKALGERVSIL

[9] = target: T2, Serine/threonine-protein kinase D1 (Homo sapiens); conditions: at 1 µM
[10] = target: T3, Serine/threonine-protein kinase D2 (Homo sapiens) (UniProt Q9BZL6); conditions: at 0.1 µM
T3 sequence (whole entry): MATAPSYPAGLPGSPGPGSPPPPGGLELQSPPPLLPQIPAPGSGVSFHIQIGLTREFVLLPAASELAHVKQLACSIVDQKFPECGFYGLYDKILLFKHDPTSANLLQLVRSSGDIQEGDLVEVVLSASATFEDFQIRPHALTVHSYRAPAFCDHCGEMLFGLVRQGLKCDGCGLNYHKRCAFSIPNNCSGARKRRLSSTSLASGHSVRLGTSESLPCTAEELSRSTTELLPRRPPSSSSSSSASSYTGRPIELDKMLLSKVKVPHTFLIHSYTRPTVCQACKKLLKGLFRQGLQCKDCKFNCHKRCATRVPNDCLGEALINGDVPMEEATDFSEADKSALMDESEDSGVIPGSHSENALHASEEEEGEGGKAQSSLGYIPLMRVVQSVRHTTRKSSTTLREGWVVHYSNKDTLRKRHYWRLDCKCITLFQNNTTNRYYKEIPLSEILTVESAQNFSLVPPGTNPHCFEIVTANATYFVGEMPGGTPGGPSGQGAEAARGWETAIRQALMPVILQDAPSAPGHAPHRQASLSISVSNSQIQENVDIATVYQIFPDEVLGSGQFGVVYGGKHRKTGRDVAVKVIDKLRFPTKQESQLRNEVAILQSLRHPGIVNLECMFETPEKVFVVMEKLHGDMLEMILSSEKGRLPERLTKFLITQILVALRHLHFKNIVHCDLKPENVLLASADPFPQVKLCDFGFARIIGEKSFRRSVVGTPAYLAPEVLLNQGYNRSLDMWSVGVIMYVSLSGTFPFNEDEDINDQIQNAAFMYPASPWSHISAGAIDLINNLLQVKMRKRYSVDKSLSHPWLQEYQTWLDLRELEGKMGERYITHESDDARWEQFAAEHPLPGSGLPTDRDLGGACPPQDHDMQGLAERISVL

[11] = target: T3, Serine/threonine-protein kinase D2 (Homo sapiens); conditions: at 1 µM
[12] = target: T4, Serine/threonine-protein kinase D3 (Homo sapiens) (UniProt O94806); conditions: at 0.1 µM
T4 sequence (whole entry): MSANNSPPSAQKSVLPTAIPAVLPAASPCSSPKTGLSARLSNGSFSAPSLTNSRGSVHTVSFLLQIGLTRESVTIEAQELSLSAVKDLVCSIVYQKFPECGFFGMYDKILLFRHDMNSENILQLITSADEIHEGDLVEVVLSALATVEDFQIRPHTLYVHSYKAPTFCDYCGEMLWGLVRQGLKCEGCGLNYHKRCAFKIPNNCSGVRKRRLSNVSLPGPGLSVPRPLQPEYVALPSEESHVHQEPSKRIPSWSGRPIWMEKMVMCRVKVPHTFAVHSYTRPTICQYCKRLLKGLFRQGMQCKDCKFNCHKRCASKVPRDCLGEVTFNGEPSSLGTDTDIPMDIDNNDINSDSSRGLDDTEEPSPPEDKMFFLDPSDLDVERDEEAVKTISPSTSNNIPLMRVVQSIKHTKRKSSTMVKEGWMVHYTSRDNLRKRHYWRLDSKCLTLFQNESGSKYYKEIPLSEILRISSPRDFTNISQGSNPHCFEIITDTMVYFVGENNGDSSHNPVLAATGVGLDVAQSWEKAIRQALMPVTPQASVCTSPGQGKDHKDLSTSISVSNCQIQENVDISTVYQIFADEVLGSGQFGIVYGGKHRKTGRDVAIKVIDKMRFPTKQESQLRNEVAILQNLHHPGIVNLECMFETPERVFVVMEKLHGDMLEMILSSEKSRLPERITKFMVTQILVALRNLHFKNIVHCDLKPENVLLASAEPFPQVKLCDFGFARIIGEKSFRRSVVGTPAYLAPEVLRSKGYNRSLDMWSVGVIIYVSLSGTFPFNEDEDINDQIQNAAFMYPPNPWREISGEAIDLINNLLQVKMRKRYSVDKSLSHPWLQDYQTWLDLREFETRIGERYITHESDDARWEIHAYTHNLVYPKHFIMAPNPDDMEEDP

[13] = target: T4, Serine/threonine-protein kinase D3 (Homo sapiens); conditions: at 1 µM
[14] = target: T5, cGMP-dependent protein kinase 1 (Homo sapiens) (UniProt Q13976); conditions: at 0.1 µM
T5 sequence (whole entry): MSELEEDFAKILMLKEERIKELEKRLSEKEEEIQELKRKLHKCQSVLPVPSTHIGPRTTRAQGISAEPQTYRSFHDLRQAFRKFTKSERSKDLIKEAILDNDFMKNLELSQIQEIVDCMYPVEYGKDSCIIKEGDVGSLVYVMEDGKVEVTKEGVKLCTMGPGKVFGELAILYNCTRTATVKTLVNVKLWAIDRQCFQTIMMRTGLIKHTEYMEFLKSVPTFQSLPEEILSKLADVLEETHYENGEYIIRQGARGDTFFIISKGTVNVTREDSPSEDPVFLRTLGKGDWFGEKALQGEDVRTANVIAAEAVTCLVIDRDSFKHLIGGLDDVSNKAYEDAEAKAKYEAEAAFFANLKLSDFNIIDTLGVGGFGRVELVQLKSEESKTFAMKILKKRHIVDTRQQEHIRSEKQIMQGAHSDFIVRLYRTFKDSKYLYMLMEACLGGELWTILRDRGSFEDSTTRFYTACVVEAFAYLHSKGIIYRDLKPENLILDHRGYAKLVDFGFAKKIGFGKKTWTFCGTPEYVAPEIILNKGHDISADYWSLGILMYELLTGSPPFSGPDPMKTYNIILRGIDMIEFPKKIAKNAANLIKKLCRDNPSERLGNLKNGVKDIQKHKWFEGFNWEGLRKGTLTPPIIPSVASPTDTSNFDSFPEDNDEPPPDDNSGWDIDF

[15] = target: T5, cGMP-dependent protein kinase 1 (Homo sapiens); conditions: at 1 µM
[16] = target: T6, cGMP-dependent protein kinase 2 (Homo sapiens) (UniProt Q13237); conditions: at 0.1 µM
T6 sequence (whole entry): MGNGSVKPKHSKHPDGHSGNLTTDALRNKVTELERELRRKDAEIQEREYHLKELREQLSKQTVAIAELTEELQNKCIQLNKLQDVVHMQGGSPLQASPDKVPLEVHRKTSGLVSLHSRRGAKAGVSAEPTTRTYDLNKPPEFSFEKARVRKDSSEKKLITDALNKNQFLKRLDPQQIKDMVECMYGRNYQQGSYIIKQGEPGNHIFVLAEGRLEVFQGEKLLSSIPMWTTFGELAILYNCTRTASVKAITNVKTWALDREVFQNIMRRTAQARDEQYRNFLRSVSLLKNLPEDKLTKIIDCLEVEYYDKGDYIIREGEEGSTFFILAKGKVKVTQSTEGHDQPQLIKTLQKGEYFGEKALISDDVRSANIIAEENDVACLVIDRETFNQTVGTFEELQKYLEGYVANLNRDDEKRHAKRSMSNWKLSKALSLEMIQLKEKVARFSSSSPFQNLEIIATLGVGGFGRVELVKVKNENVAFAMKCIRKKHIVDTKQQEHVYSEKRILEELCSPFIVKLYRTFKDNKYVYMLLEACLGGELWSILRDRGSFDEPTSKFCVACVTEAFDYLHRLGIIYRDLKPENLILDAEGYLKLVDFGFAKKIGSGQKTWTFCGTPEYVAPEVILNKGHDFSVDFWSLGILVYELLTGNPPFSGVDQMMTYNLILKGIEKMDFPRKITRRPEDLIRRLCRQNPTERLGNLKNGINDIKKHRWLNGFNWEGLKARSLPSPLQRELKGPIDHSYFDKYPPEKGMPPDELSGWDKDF

[17] = target: T6, cGMP-dependent protein kinase 2 (Homo sapiens); conditions: at 1 µM
[18] = target: T7, cAMP-dependent protein kinase catalytic subunit PRKX (Homo sapiens) (UniProt P51817); conditions: at 0.1 µM
T7 sequence (whole entry): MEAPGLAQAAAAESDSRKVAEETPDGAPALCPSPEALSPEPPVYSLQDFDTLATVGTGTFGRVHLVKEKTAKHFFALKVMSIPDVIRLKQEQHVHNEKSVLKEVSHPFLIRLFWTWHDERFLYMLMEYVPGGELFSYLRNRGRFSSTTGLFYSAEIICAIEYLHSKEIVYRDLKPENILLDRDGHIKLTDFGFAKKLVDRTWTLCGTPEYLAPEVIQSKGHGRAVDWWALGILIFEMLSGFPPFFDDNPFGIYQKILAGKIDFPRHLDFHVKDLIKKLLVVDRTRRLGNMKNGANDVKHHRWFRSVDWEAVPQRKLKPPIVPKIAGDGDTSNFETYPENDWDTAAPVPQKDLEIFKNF

[19] = target: T7, cAMP-dependent protein kinase catalytic subunit PRKX (Homo sapiens); conditions: at 1 µM
[20] = target: Rho-associated protein kinase 1 (Homo sapiens) (UniProt Q13464); conditions: at 0.1 µM;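 note: values are mean percent inhibition of ROCK1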
Sequence of Rho-associated protein kinase 1 (Homo sapiens) (Q13464 2-1354 limits assumed): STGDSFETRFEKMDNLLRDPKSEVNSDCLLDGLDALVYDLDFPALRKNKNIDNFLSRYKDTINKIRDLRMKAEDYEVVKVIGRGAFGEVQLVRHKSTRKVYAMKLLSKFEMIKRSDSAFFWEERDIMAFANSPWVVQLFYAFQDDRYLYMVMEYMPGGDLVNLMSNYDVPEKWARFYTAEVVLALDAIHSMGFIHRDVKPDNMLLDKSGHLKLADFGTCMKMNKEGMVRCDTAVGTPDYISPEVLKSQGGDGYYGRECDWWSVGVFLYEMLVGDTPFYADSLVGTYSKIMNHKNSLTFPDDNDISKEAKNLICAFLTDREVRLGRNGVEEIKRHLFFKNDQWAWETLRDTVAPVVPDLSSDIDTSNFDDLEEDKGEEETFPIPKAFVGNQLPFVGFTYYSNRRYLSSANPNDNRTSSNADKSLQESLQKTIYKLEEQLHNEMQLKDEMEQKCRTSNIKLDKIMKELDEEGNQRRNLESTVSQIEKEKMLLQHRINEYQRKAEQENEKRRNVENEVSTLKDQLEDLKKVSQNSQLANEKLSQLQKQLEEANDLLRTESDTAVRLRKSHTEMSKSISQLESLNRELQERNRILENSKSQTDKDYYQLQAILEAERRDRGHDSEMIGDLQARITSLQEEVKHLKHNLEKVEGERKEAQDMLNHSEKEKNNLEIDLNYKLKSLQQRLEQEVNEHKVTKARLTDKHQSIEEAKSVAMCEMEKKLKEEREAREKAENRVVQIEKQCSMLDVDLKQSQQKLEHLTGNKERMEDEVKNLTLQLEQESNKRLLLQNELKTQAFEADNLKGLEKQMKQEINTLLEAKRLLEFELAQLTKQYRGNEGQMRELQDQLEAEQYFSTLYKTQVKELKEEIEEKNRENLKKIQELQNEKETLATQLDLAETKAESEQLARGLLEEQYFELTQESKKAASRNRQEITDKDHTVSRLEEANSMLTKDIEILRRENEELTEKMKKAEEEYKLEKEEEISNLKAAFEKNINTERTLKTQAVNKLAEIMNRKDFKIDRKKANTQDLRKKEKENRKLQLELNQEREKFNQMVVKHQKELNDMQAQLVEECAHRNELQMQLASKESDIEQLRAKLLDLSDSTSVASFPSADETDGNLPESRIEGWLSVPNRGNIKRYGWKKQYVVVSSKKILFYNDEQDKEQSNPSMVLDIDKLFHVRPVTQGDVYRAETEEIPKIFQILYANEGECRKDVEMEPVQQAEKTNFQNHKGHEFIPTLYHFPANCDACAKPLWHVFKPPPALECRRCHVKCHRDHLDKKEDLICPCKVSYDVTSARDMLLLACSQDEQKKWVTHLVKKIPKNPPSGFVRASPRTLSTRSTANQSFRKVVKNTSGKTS

SMILES | inhibition [1] [%] | inhibition [2] [%] | inhibition [3] [%] | inhibition [4] [%] | inhibition [5] [%] | inhibition [6] [%] | inhibition [7] [%] | inhibition [8] [%] | inhibition [9] [%] | inhibition [10] [%] | inhibition [11] [%] | inhibition [12] [%] | inhibition [13] [%] | inhibition [14] [%] | inhibition [15] [%] | inhibition [16] [%] | inhibition [17] [%] | inhibition [18] [%] | inhibition [19] [%] | inhibition [20] [%]
CN(C)c1cc2c(Nc3ccc4c(cnn4Cc4ccccc4)c3)ncnc2cn1 | -1.38 | 0.79 | 1.74 | 0.5 | 0.28 | 0.51 | 0.93 | 2.68 | 5.12 | 3.3 | 4.01 | 3.24 | 4.21 | 0.2 | 4.15 | 2.57 | 2.77 | 1.48 | 0.84 | 0.25
O=C(Nc1ccc(Oc2ccc3[nH]c(NC(=O)c4ccco4)nc3c2)cc1)Nc1cc(C(F)(F)F)ccc1F | 2.22 | 0.86 | -0.83 | -0.73 | 1.78 | 0.05 | 1.61 | -3.35 | -2.46 | -3.46 | -1.48 | -3.15 | -1.16 | 1.18 | 4.28 | 1.74 | 4.38 | 4 | 4.61 | 3.36
CS(=O)(=O)CCNCc1nc(-c2ccc3ncnc(Nc4ccc(OCc5cccc(C(F)(F)F)c5)cc4)c3c2)cs1 | 1.21 | -0.91 | -0.71 | 0.61 | 0.48 | 0.86 | 1.98 | 1.69 | 0.7 | 1.93 | 0.2 | 0.92 | 2.19 | 0.49 | 2.23 | 0.51 | 1.54 | 0.7 | -0.71 | -0.53
[O-][S+]1CCN(Cc2ccc(-c3ccc4ncnc(Nc5ccc(OCc6ccccc6)c(Cl)c5)c4c3)o2)CC1 | 3.28 | 1.72 | 1.88 | 1.06 | 1.03 | 0.97 | 2.88 | 1.74 | 2.75 | 1.16 | 1.77 | 1.61 | 2.2 | 1.79 | 0.53 | 0.97 | 2.95 | 1.3 | 1.17 | 0.9
